Assay outcomes: PubChem BioAssay, National Center for Advancing Translational Sciences (NCATS)
Giardia killer: Giardia lamblia killing; Giardia lamblia trophozoite viability; activity change, % at 7.66 µM, hits read low; actives 0.15% (n = 340,000); AID 540267; in the data active = activity change below about -80%; inconclusive = between about -30% and that limit;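 also: parasites exposed to compound for two days anaerobically before the ATP read; % is scaled to controls: 0 for no effect and ±100 for the full control effect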
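Each well holds 100 Giardia trophozoites and compound. After two days (48 hrs) at 37 deg C in anaerobic conditions, ATP is quantified by luminescence.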
ELG1 DNA repair: blocks ELG1-dependent DNA repair in HEK293T cells. HEK293T ELG1-luciferase reporter, luminescence, 16 h; DNA damage induced by 5-fluorouridine. actives 2.3% (n = 330,000). Potency, µM (titrated, usually from 46.1 µM), without a hit: at the highest dose activity change, negative = inhibition, most hits filed as inhibitors. AID 504467; also: potency is read from the fitted curve at half-maximal effect; % is scaled to controls: 0 for no effect and ±100 for the full control effect; nearly all actives have a fitted effect of over 55% in size
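5-Fluorouridine DNA damage + compound/DMSO, 2,000 cells/well, 16 h, 37 °C/5% CO2. ONE-Glo, 30 min RT, luminescence. Readout = decrease in reporter signal.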
RORgamma inh: inhibitors of mouse ROR gamma transcriptional activity | Potency, µM (top dose mostly 53.6 µM), for the others: top-dose activity change, negative = inhibition, most hits filed as inhibitors | AID 2551 | actives 5.4% (n = 310,000) | Drosophila S2 Gal4-RORgamma UAS-luciferase reporter, 20 h; also: potency is read from the fitted curve at half-maximal effect; % is scaled to controls: 0 for no effect and ±100 for the full control effect; nearly all actives have a fitted effect of over 60% in size
Target sequence (P51450 whole entry, looked up, the tested form may be a part): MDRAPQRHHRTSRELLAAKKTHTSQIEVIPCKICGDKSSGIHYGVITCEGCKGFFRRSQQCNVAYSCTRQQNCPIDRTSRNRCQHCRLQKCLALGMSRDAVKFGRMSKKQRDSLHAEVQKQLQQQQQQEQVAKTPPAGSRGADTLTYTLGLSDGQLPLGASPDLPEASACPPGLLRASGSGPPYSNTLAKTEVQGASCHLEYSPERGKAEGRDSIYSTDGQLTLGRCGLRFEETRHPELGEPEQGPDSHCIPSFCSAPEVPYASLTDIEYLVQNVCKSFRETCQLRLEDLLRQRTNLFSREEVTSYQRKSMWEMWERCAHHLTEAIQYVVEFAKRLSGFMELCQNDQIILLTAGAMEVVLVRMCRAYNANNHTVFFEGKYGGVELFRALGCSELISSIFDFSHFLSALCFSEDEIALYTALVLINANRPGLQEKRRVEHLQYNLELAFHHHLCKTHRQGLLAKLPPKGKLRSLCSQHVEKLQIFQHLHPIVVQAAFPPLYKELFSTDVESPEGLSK
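In this cell-based reporter format, copper sulfate (700 uM final) drives Gal4–ROR gamma fusion expression from a metallothionein promoter in Drosophila Schneider cells; compounds preincubated 1 hr, reporter read after 20 hr at ambient temperature.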
Gal4-VP16 FLuc: inhibits Gal4-VP16 luciferase reporter, ROR gamma counter-screen; Drosophila S2 Gal4-VP16 UAS-luciferase, luminescence, 20 h; AID 2546; actives 3.5% (n = 310,000); Potency, µM (highest dose often 53.6 µM), for the others: at the top dose activity, negative = inhibition, most hits filed as inhibitors;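 also: Gal4-VP16 expression switched on by copper sulfate through the metallothionein promoter; potency is read from the fitted curve at half-maximal effect; % is scaled to controls: 0 for no effect and ±100 for the full control effect; nearly all actives have a fitted effect of over 50% in size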
p53 reactivation: restores transcriptional activity of mutant p53 | H1299 p53-A138V BP100-luciferase reporter, luminescence, 24 h | Potency, µM (series often up to 92.2 µM), for the others: at the top dose activity change, positive = activation, actives largely listed as activators | actives 0.063% (n = 320,000); also: potency is read from the fitted curve at half-maximal effect; % of control where 0% means no effect; nearly all actives have a fitted effect of over 45% in size
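p53-null H1299 cells stably carrying temperature-sensitive p53-A138V and a BP100-luciferase reporter were pinned with compounds (4-point, 1:5 series) and held 24 hrs at 37 deg C. Luminescence was read 10 min after detection reagent.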
BRCA1 expr act: BRCA1 expression activation | MCF7-BRCA1-FFLuc reporter, luminescence, 48 h; response scale: scaled: vehicle 0%, 10 µM genistein 100% | Potency, µM (highest dose often 46.1 µM), for the others: at the highest dose activation, hits mostly activators | actives 1.1% (n = 380,000); also: potency is read from the fitted curve at half-maximal effect; nearly all actives have a fitted effect of over 80% in size
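Activators of BRCA1 expression were detected as increased firefly luciferase luminescence in engineered MCF7 cells after 48 h compound incubation. Signals were scaled to genistein 10 microM as full activation.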
The depositor's hits bear a star; [ ] = another dose, or the depositor's remark. Sampled rows, rich in hits. Any-hit rate of the full collection: about 7.6%. Unless noted, calls follow the shape of the dose curve; as a rule, active = well fitted curve in the direction sought with a large enough effect; inconclusive = small, poorly fitted or top-dose-only effect, or another doubt; inactive = no such curve, though single readings can be large; an effect the other way counts as inactive or inconclusive.

COc1ccc(CN=C2NN=C(c3ccc(Cl)cc3)CS2)cc1 was read as Giardia killer 4, ELG1 DNA repair inconclusive, RORgamma inh inconclusive, Gal4-VP16 FLuc -7%, p53 reactivation 9% and BRCA1 expr act 28%.
`COc1ccc(CCNC(=O)COc2cc(O)c3c(c2)OC(C)(C)CC3=O)cc1` gave Giardia killer -1, ELG1 DNA repair -9%, RORgamma inh -11%, Gal4-VP16 FLuc -3%, p53 reactivation 5% and BRCA1 expr act -15%.
Screening CC(C)NC(=S)N1CCC(Cc2ccccc2)CC1 returned Giardia killer -18, ELG1 DNA repair -3%, RORgamma inh 1.1µM*, Gal4-VP16 FLuc -20%, p53 reactivation -3% and BRCA1 expr act 8%.
`COc1ccc(SN=C2C(C)=CC(=O)C=C2C)cc1` gave Giardia killer -18, ELG1 DNA repair inconclusive, RORgamma inh 7%, Gal4-VP16 FLuc 2%, p53 reactivation -2% and BRCA1 expr act -32%.
Screening CCCCn1c(-c2csc(CCC)c2)n[nH]c1=S returned Giardia killer -1, ELG1 DNA repair -22%, RORgamma inh 36%, Gal4-VP16 FLuc 1%, p53 reactivation -8% and BRCA1 expr act -2%.
Screening CCCCSc1nc2sc3c(c2c(=O)n1-c1ccc(C)cc1)CCN(C)C3 returned Giardia killer -1, ELG1 DNA repair inconclusive, RORgamma inh inconclusive, Gal4-VP16 FLuc 2%, p53 reactivation 2% and BRCA1 expr act -43%.
Screening O=C(Nc1scc(-c2ccccc2)c1C(=O)O)c1ccccc1Cl returned Giardia killer -28, ELG1 DNA repair 0%, RORgamma inh 1%, Gal4-VP16 FLuc -9%, p53 reactivation 10% and BRCA1 expr act 83%.
Cc1cc(OCc2cc(C(=O)N3CCC(Oc4cccnc4)CC3)no2)cc(C)c1Cl was read as Giardia killer -6, ELG1 DNA repair -20%, RORgamma inh -28%, Gal4-VP16 FLuc inconclusive, p53 reactivation -3% and BRCA1 expr act -39%.
Screening COc1ccc(OCC(=O)Nc2sc3c(c2C(=O)NCC2CCCO2)CCC3)cc1 (configuration not stated) returned Giardia killer 3, ELG1 DNA repair 16µM*, RORgamma inh 10%, Gal4-VP16 FLuc -11%, p53 reactivation 0% and BRCA1 expr act 0%.
CCCn1c(SCC(=O)N2CCN(CC)CC2)nc2c1c(=O)n(C)c(=O)n2C was read as Giardia killer -1, ELG1 DNA repair 12%, RORgamma inh 4%, Gal4-VP16 FLuc 7%, p53 reactivation -3% and BRCA1 expr act -10%.
For CCOC(=O)C1=NN(C(=O)COc2ccccc2)C(O)(c2ccc(Br)cc2)C1 (configuration not stated) the results were Giardia killer 4, ELG1 DNA repair -3%, RORgamma inh 4.5µM*, Gal4-VP16 FLuc 11µM*, p53 reactivation 8% and BRCA1 expr act -7%.
For Cc1cnc(NC(=O)C2COc3ccccc3O2)s1 (configuration not stated) the results were Giardia killer -4, ELG1 DNA repair inconclusive, RORgamma inh 7.1µM*, Gal4-VP16 FLuc 8.9µM*, p53 reactivation -15% and BRCA1 expr act inconclusive.
`O=C(Nc1ccc2c(c1)oc1ccccc12)C1CC1` gave Giardia killer -10, ELG1 DNA repair inconclusive, RORgamma inh 3%, Gal4-VP16 FLuc -3%, p53 reactivation inconclusive and BRCA1 expr act 61%.
Cc1ccsc1C(=O)Nc1nnc(-c2ccco2)o1 was read as Giardia killer 8, ELG1 DNA repair 9%, RORgamma inh 0.28µM*, Gal4-VP16 FLuc inconclusive, p53 reactivation 18% and BRCA1 expr act -3%[1.84 µM].
Cc1cccc(/C=N/NC(=O)c2ccc(F)cc2)n1 was read as Giardia killer 17, ELG1 DNA repair inconclusive, RORgamma inh 7.1µM*, Gal4-VP16 FLuc inconclusive, p53 reactivation 26% and BRCA1 expr act 8%.
`O=C(CCC(=O)c1cccs1)NCc1ccc(Cl)cc1` gave Giardia killer 3, ELG1 DNA repair 17%, RORgamma inh 1%, Gal4-VP16 FLuc 2%, p53 reactivation 4% and BRCA1 expr act -13%.
`COc1ccc(N2CC(C)Cn3c2nc2c3c(=O)n(Cc3ccc(F)cc3)c(=O)n2C)c(OC)c1` (configuration not stated) gave Giardia killer 3, ELG1 DNA repair 16µM*, RORgamma inh 42%, Gal4-VP16 FLuc -4%, p53 reactivation -5% and BRCA1 expr act -6%.
Screening O=C(CSc1ccccc1)Nc1ccc(N2CCOCC2)cc1 returned Giardia killer 12, ELG1 DNA repair inconclusive, RORgamma inh 38%, Gal4-VP16 FLuc 16%, p53 reactivation inconclusive and BRCA1 expr act inconclusive.
Screening O=C(COc1cccc2cccnc12)N/N=C/c1ccccc1O returned Giardia killer 1, ELG1 DNA repair 8.2µM*, RORgamma inh inconclusive, Gal4-VP16 FLuc -5%, p53 reactivation 5% and BRCA1 expr act -18%.
Screening COCCn1c(C)cc(C(=O)CSc2nnc(C)s2)c1C returned Giardia killer inconclusive, RORgamma inh 0.71µM*, Gal4-VP16 FLuc 1µM* and BRCA1 expr act -75%.
`CC(C)[C@H](NC(=O)c1ccccc1Cl)C(=O)Nc1nc(-c2ccccn2)cs1` gave Giardia killer -18, ELG1 DNA repair inconclusive, RORgamma inh 7.9µM*, Gal4-VP16 FLuc inconclusive, p53 reactivation 6% and BRCA1 expr act -86%.
`CCSc1nnc(NC(=O)CSc2nccn2-c2cccc(C)c2C)s1` gave Giardia killer 2, ELG1 DNA repair inconclusive, RORgamma inh 10µM*, Gal4-VP16 FLuc inconclusive, p53 reactivation 2% and BRCA1 expr act 16%.
CC(/C=N/NC(=O)c1ccncc1)=C\c1ccccc1 was read as Giardia killer 18, ELG1 DNA repair inconclusive, RORgamma inh -14%, Gal4-VP16 FLuc 0%, p53 reactivation 5% and BRCA1 expr act 70%.
`NS(=O)(=O)c1ccc(NC(=S)NC2CCCC2)cc1` gave Giardia killer 0, ELG1 DNA repair -2%, RORgamma inh -8%, Gal4-VP16 FLuc 2%, p53 reactivation -2% and BRCA1 expr act -61%.
Screening COc1ccc(-c2cc(N)n(S(=O)(=O)c3c(F)c(F)c(F)c(F)c3F)n2)cc1OC returned Giardia killer 11, ELG1 DNA repair 23µM*, RORgamma inh inconclusive, Gal4-VP16 FLuc 7.1µM*, p53 reactivation -32% and BRCA1 expr act -104%.
N#CCC(=O)NNC(=S)Nc1ccccc1C(F)(F)F was read as Giardia killer 1, ELG1 DNA repair inconclusive, RORgamma inh 11µM*, Gal4-VP16 FLuc inconclusive, p53 reactivation -1% and BRCA1 expr act -49%.
CCC(=O)N1CCc2cc(S(=O)(=O)CCC(=O)NCc3ccccc3OC)ccc21 was read as Giardia killer -7, ELG1 DNA repair 0%, RORgamma inh -1%, Gal4-VP16 FLuc -10%, p53 reactivation 2% and BRCA1 expr act -21%.
CC(=O)Nc1nc(NCc2ccccc2Cl)n(-c2ccccc2)n1 was read as Giardia killer -11, ELG1 DNA repair -16%, RORgamma inh -18%, Gal4-VP16 FLuc -12%, p53 reactivation -1% and BRCA1 expr act 0%.
